Reference: the supplement of paper PMC13380429

Test system: Vero E6 infected with SARS-CoV-2
Test: inhibition of SARS-CoV-2 cytopathic effect; higher = more antiviral protection, active = above 15
Settings: 48 h

Measured: inhibition of SARS-CoV-2 cytopathic effect

Oc1ccc2[nH]cc(C3=CCNCC3)c2n1
inactive: 1 nM 6.34% | 8.33 nM 6.88% | 100 nM -4.05% | 833.33 nM -1.7% | 10000 nM -2.6%

COc1cccc(-c2ccc(NC(=O)C3=C(C(=O)O)CCC3)c(F)c2)c1
inactive: 1 nM 2.25% | 8.33 nM 3.22% | 100 nM 2.16% | 833.33 nM 5.63% | 10000 nM 4.97%

Cc1cc(N2CCOCC2)ccc1Nc1nc(NC2CCCCC2)c2nc[nH]c2n1
inactive: 1 nM -1.92% | 8.33 nM 1.08% | 100 nM -7.66% | 833.33 nM 3.17% | 10000 nM 0.7%

Cn1cnc(N)c2ncnc1-2 [3-methyladenine]
inactive: 1 nM -3.13% | 8.33 nM -1.71% | 100 nM -2.68% | 833.33 nM -0.52% | 10000 nM -1.76%

CCOC(=O)[C@H]1O[C@@H]1C(=O)N[C@@H](CC(C)C)C(=O)NCCC(C)C [aloxistatin]
inactive: 1 nM 0.43% | 8.33 nM -1.01% | 100 nM 0.39% | 833.33 nM -0.54% | 10000 nM 11.2%

CN[C@@H]1[C@@H](O)[C@@H](O[C@@H]2[C@@H](O)[C@H](O[C@H]3O[C@H](CN)[C@@H](O)[C@H](O)[C@H]3O)[C@@H](N)C[C@H]2NC(=O)[C@@H](O)CN)OC[C@]1(C)O [isepamicin]
inactive: 1 nM -2.06% | 8.33 nM 1% | 100 nM 3.72% | 833.33 nM -1.29% | 10000 nM -1.06%

Cc1ccc2c(c1)[C@H]1CN(C)CC[C@H]1N2 [stobadine]
inactive: 1 nM 1.95% | 8.33 nM 2.65% | 100 nM 1.27% | 833.33 nM 1.23% | 10000 nM -0.96%
